Experimental findings from PubChem BioAssay (NCI) are described below.

Common to all, as to experiment: NCI-60 one-dose screen, 48 h (100 = growth as untreated, 0 = no growth, -100 = all killed)
What all share (settings): 10 µM

Assay [1] deals with RPMI-8226 leukemia.
For assay [2], the system named is OVCAR-8 ovarian.
The subject of assay [3] is OVCAR-5 ovarian.
For assay [4], the system named is OVCAR-4 ovarian.
Assay [5] has as its system SK-OV-3 ovarian.
The subject of assay [6] is IGROV1 ovarian.
Assay [7] deals with OVCAR-3 ovarian.
The subject of assay [8] is HS 578T breast.
Assay [9] has as its system NCI/ADR-RES ovarian.
The subject of assay [10] is SR leukemia.

Each structure is given as a SMILES string. About 83,000 compounds went through this panel and 20% of them were active in at least one assay; those are over-represented in the sample as a whole.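 Note: values are percent growth. 100 is the growth of untreated cells, values between 100 and 0 indicate rising inhibition; between -100 and 0 indicates cell death.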 A number with no mark means an inactive call. Activity calls are given as the source filed them. Rule for the calls: active = growth percent below 10; inactive = the rest.

Turning to `CC1CCC(C(=O)O)N1` (centres undefined), the growth in assay [1] was 105%; in assay [2] it was 112%; in [3], 91.5%; in assay [4], 99%; in assay [5], 94.2%; in assay [6] it was 101%. Moreover, the growth is 109% in [7], 106% in assay [8] and 93% in [9].
Turning to `O=C(Cc1nc2ccc([N+](=O)[O-])cc2nc1CC(=O)c1cccnc1)c1cccnc1`, the growth in assay [1] was 94.5%; in assay [2] it was 31.2%; in assay [3], 101%; in assay [4], 57.7%; in assay [5], 47.9%; in [6], 73.9%. The growth in [7] was 65.1%; in assay [8], 7.13% (active); in assay [9] it was 30.4%.
Consider `COc1ccccc1C1OC2=Nc3cc(C)c(C)cc3NC2C1=O` (centres undefined), for which the growth in assay [1] was 93.5%; in assay [2], 69%; in [3] it was 62.1%; in [4] it was -14.2% (active); in assay [5] it was 79.6%; in assay [6], 88.7%. The growth in assay [7] is 22.4%; in assay [8], 39.9%; in [9], 61.2%.
In the case of `Cc1cc2nc(CC(=O)c3ccccc3)c(=O)[nH]c2cc1C`, the growth is 103% in [1]; 94.7% in [2]; 116% in assay [3]; 102% in assay [4]; 102% in assay [5]; 91.9% in assay [6]. Besides, the growth in [7] is 109%; in assay [8], 73.8%; in [9], 94.6%.
In the case of `Cc1cc(=O)cc(C)n1-c1ccccc1`, the growth in assay [1] is 97.6%; in assay [2], 109%; in assay [3], 98.3%; in assay [4] it was 100%; in assay [5], 94.7%; in assay [6], 114%. Moreover, the growth was 120% in [7], 113% in assay [8] and 98.9% in [9].
Turning to `COc1cc2nc3cc([N+](=O)[O-])ccc3c(Cl)c2cc1OC`, the growth was 91.7% in assay [10]; 88.2% in [2]; 86.3% in assay [3]; 106% in [5]; 89.7% in assay [6]; 123% in [7]. The values for the growth in assay [8] and in [9] were 112% and 103%, respectively.
With `O=C(NC1CCCCC1)OCc1c(COC(=O)NC2CCCCC2)c(-c2ccc(Cl)c(Cl)c2)n2c1CCC2`, the growth in [1] was 40%; in [2] it was 35%; in [3], 19%; in [4] it was 11.5%; in assay [5] it was 12.4%; in assay [6], -42.4% (active). Moreover, the growth in assay [7] is 31.2%; in assay [8], 39.7%; in [9], 25.2%.
For `Cc1ccncc1C(N)=O`, the growth in assay [10] is 109%; in [2], 107%; in assay [3], 138%; in [4] it was 96.8%; in [5] it was 101%; in assay [7] it was 90.6%. Further, the growth in [8] is 116%; in [9], 133%.
In the case of `COC(=O)c1[nH]c(=O)c(C#N)c(C(=O)OC)c1C(=O)c1ccccc1`, the growth in assay [1] was 107%; in assay [2] it was 101%; in assay [3], 113%; in assay [4], 97.5%; in assay [5] it was 101%; in assay [6] it was 105%. In addition, in assay [7], the growth is 107%.
Consider `CN(C)CCN(Cc1ccccc1)c1ccccc1`, for which the growth was 88.1% in assay [10]; 115% in assay [2]; 125% in [3]; 110% in [5]; 124% in [6]; 121% in assay [7].
With `O=C(/C=C\c1ccc(O)cc1)c1ccccc1`, the growth in [10] was 76.6%; in assay [2], 98.6%; in assay [3], 88.4%; in assay [5], 108%; in assay [6], 87.3%; in [7], 96%. The values for the growth in assay [8] and in assay [9] were 110% and 101%, respectively.
Consider `COc1ccccc1NC(=O)C1=C(C)NC(C)=C(C(=O)Nc2ccccc2OC)C1c1cccc([N+](=O)[O-])c1`, for which the growth in [1] is 51.9%; in assay [2] it was 74.4%; in assay [3] it was 81.9%; in [4], 70.2%; in [5], 74.4%; in assay [6], 69.7%. For the same compound, the results for the growth in [7], in assay [8] and in assay [9] were 82.9%, 60.9% and 66.3%, respectively.
Take `COc1cc2cc(OC(C)=O)c3cc4c(cc3c2c(OC)c1OC)OCO4`: the growth in assay [1] is 97.4%; in assay [2] it was 102%; in assay [3], 92.3%; in assay [4] it was 111%; in assay [5], 103%; in assay [6], 107%. Also, the figures for the growth in [7] and in assay [8] were 101% and 91.4%, respectively.
As to `O=C(CC(=O)c1ccccc1O)c1ccccc1`, the growth was 87.6% in assay [1]; 73% in [2]; 101% in assay [3]; 90.6% in assay [4]; 98.9% in assay [5]; 98.3% in [6]. Further, the growth was 90.9% in assay [7], 106% in assay [8] and 64.4% in assay [9].
In the case of `CCOC(=O)/C(=C/c1ccc(OC)cc1)N(CC)CC`, the growth in assay [1] is 102%; in [2], 99.9%; in assay [3], 113%; in assay [4], 116%; in assay [5], 116%; in [6], 106%. Besides, the growth was 106% in assay [7], 93.7% in assay [8] and 107% in assay [9].
For `COc1ccc2c(c1)CCc1c-2n[nH]c1-c1[nH]nc2c1CCc1cc(OC)ccc1-2`, the growth in assay [1] was 61.2%; in assay [2] it was 84.7%; in assay [3] it was 89.6%; in assay [4], 77.3%; in [5], 77%; in [6], 62.4%. Moreover, the growth in [7] is 41.3%; in [8], 48.7%; in assay [9], 33.9%.
For the compound `CCCCNC(=O)C(=O)NCCCC`, the growth in assay [1] is 106%; in assay [2] it was 105%; in [3], 113%; in [4], 108%; in assay [5], 123%; in assay [6] it was 113%. Also, the growth in assay [7] was 108%; in assay [8], 96.6%; in assay [9] it was 104%.
